The target of the first assay is MAP kinase-activated protein kinase 2 (Homo sapiens) (UniProt P49137). As to conditions: at 1 µM.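 Note: values are mean inhibition from the GSK PKIS screen.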
MAP kinase-activated protein kinase 2 (Homo sapiens), sequence (P49137 whole entry, looked up): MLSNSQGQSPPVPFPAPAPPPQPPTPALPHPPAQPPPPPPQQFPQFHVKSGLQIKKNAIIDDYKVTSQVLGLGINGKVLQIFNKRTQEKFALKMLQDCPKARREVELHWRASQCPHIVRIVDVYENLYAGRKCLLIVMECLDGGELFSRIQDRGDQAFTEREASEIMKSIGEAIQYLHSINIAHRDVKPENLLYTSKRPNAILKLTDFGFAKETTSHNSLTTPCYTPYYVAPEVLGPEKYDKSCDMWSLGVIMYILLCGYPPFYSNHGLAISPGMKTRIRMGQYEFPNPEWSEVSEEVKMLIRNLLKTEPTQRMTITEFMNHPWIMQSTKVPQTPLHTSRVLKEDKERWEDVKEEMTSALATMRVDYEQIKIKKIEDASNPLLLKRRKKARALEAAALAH
As for `CCn1c(-c2nonc2N)nc2c(C#CCN)ncc(OCCCN)c21`, the inhibition (usually the relative decrease from the control value, in per cent) was -0.87%.
Consider `NS(=O)(=O)c1ccc(N/C=C2\C(=O)Nc3ccc4ncsc4c32)cc1`, for which the inhibition was 2.48%.
On the same count and under the same terms, to `COc1cc(C=NNc2ncnc3c2cnn3Cc2ccccc2)ccc1O` belongs -2.27%.
On the same count and under the same terms, to `Fc1ccc(-c2ncn(C3CCNCC3)c2-c2ccnc(Oc3ccccc3)n2)cc1` belongs -0.82%; to `COc1cc2c(cc1Nc1nc(Nc3ccsc3C(N)=O)c3cc[nH]c3n1)N(C(=O)CN(C)C)CCC2`, -2.2%.
Consider `COc1cccc(-n2ncc3c(N/N=C/c4ccncc4)ncnc32)c1`, for which the inhibition is 1.87%.
With `CCn1c(-c2nonc2N)nc2c(C#CC(C)(C)O)nc(O[C@@H](CN)c3ccccc3)cc21`, the inhibition was -1%.
The same measure, in the same setting: to `NC(=O)c1sc(-n2cnc3cc(C(F)(F)F)ccc32)cc1OCc1ccccc1Br` belongs 0.42%; to `NS(=O)(=O)c1ccc(-c2ccc3c(NC(=O)C4CC4)n[nH]c3c2)cc1`, 0.96%; to `Nc1nonc1-c1nc2cnccc2n1C1CCCCC1`, -1.08%.
The same measure, in the same setting: to `Cc1cc(-c2ccco2)cc(C)c1/C=C/c1cncc(-c2nn[nH]n2)c1` belongs 0.01%.
Regarding `CCn1c(-c2nonc2N)nc2c(C#CC(C)(C)O)ncc(OC[C@@H]3CCCN3)c21`, the inhibition is -0.71%.
The same measure, in the same setting: to `COc1cccc(COc2cc(-n3cnc4ccccc43)sc2C(N)=O)c1` belongs -1.3%; to `CCn1c(-c2nonc2N)nc2c(C#CC(C)(C)O)ncc(OCC3CCNCC3)c21`, 1.63%.

A further assay deals with MAP kinase-activated protein kinase 3 (Homo sapiens) (UniProt Q16644). As to conditions: at 0.1 µM.
MAP kinase-activated protein kinase 3 (Homo sapiens), sequence (Q16644 whole entry, looked up): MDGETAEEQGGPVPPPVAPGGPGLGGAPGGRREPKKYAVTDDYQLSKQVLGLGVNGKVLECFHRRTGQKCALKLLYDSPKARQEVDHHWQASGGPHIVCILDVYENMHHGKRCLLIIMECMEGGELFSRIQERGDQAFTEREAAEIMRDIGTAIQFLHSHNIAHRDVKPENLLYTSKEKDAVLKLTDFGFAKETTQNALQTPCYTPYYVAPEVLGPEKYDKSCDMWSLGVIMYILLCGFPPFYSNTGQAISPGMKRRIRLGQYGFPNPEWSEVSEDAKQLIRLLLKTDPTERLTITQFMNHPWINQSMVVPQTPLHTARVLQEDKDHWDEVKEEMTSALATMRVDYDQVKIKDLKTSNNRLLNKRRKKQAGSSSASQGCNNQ
Take `CCn1c(-c2nonc2N)nc2c(C#CCN)ncc(OCCCN)c21`: the inhibition is -1.07%.
In the case of `NS(=O)(=O)c1ccc(N/C=C2\C(=O)Nc3ccc4ncsc4c32)cc1`, the inhibition stood at 7.84%.
Same read-out and setting: to `COc1cc(C=NNc2ncnc3c2cnn3Cc2ccccc2)ccc1O` belongs -2.35%; to `Fc1ccc(-c2ncn(C3CCNCC3)c2-c2ccnc(Oc3ccccc3)n2)cc1`, 31.3%.
Still for that read-out and setting: to `COc1cc2c(cc1Nc1nc(Nc3ccsc3C(N)=O)c3cc[nH]c3n1)N(C(=O)CN(C)C)CCC2` belongs 6.83%; to `COc1cccc(-n2ncc3c(N/N=C/c4ccncc4)ncnc32)c1`, 3.62%; to `CCn1c(-c2nonc2N)nc2c(C#CC(C)(C)O)nc(O[C@@H](CN)c3ccccc3)cc21`, -3.02%.
On the same count and under the same terms, to `NC(=O)c1sc(-n2cnc3cc(C(F)(F)F)ccc32)cc1OCc1ccccc1Br` belongs 1.71%.
For `NS(=O)(=O)c1ccc(-c2ccc3c(NC(=O)C4CC4)n[nH]c3c2)cc1`, the inhibition came to 2.61%.
Same read-out and setting: to `Nc1nonc1-c1nc2cnccc2n1C1CCCCC1` belongs -2.2%; to `Cc1cc(-c2ccco2)cc(C)c1/C=C/c1cncc(-c2nn[nH]n2)c1`, 1.42%.
Turning to `CCn1c(-c2nonc2N)nc2c(C#CC(C)(C)O)ncc(OC[C@@H]3CCCN3)c21`, the inhibition was -0.39%.
The same measure, in the same setting: to `COc1cccc(COc2cc(-n3cnc4ccccc43)sc2C(N)=O)c1` belongs 2.28%; to `CCn1c(-c2nonc2N)nc2c(C#CC(C)(C)O)ncc(OCC3CCNCC3)c21`, 2.86%.

The values above are taken from ChEMBL document CHEMBL1961873, “Compounds: GSK PKIS; Assays: Nanosyn kinase panel” (2012).
